# The whole screen tested about 59,000 compounds, of which about 6,200 (11%) were called active. Another 9% or so got no clear call; they are omitted. The sample holds actives, similar compounds and a random draw of the others, so the mix is not that of the screen. No stated cut-off is given here; in the data, active means max dye-equivalent concentration above about 10 nM; inconclusive means mostly about 1.1 nM to 9.6 nM; inactive means weaker than that.
# Experiment: qHTS Assay for Spectroscopic Profiling in 4-MU Spectral Region
# Details: compound autofluorescence, 340/450 nm, 4-MU equivalents; active compounds read high
# Outline: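 Compounds in 100 mM Tris, pH 8.0, incubated 15 min at room temperature, then fluorescence read at 340 nm excitation/450 nm emission. Signal converted to 4-MU dye-equivalent concentration using an on-plate six-point 4-MU standard curve.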
row,SMILES,max dye-equivalent concentration
1,O=C(Nc1ccon1)c1sc2ccccc2c1Cl,inactive
2,Nc1nonc1-c1noc(-c2ccc(Br)o2)n1,inactive
3,CCOc1ccc(-c2nnc3ccc(SC)nn23)cc1,12 nM (active)
4,CC(C)NC(=O)N1CC[C@@]2(CCCN(C(=O)c3cccn3C)C2)C1,inactive
5,COC(=O)c1ccccc1NC(=O)CN(Cc1ccccc1)S(C)(=O)=O,inactive
6,CS(=O)(=O)N(CC(=O)N1CCN(Cc2ccc3c(c2)OCO3)CC1)c1ccc2c(c1)OCO2,inactive
7,CC(=O)Nc1ccc(S(=O)(=O)NCCc2ccccc2)cc1,inactive
8,COCCN(C(=O)CCC(=O)Nc1ccccn1)C(C(=O)NCCC(C)C)c1ccc(OC)cc1 (stereo not given),inactive
9,O=C(O)[C@@H](O)Cc1ccccn1,inactive
10,COc1ncnc2c1N=C1CC(C)(C)CC(N)=C1S2,inactive
11,O=C(CNS(=O)(=O)c1cccc(C(F)(F)F)c1)Nc1ccccc1F,inactive
12,COc1ccc(C2CC(c3ccc(C)cc3)Nc3nc(N)nn32)cc1 (stereo not given),2500 nM (active)
13,COC(=O)C1=C(C)OC(N)=C(C#N)C1c1cc(OC)ccc1OC (stereo not given),inactive
14,O=C(Nc1ccc(S(=O)(=O)N2CCCCC2)cc1)c1cnccn1,inactive
15,O=C(CCN1C(=O)c2ccncc2C1=O)Nc1ccc2c(c1)OCCO2,inactive
16,COC(=O)Cc1cc(=O)n(-c2nc3ccccc3s2)[nH]1,inactive
17,Cc1ccc(S(=O)(=O)c2c(N)n(C)c3nc4ccccc4nc23)cc1,2500 nM (active)
18,O=C(/C=N/O)Nc1ccccc1,inactive
19,O=C(c1cccs1)N1CCCC(c2nc(-c3ccc(F)cc3)no2)C1 (stereo not given),inactive
20,C[C@@H](N)[C@@H](C)Cc1ccccc1,inactive
